An excerpt weighted towards active compounds, which were near 8.8% of everything screened.
HPGD block: HPGD (human) dehydrogenase inhibition. Potency, µM, without a hit: at the top dose activity change, negative = inhibition, hits mostly inhibitors. P15428. hit rate 4.3% among 150,000. purified HPGD, NADH fluorescence kinetic, PGE2 substrate; further: on the % scale 0 is the no-effect control and ±100 the full control effect
Target sequence (P15428 whole entry, looked up): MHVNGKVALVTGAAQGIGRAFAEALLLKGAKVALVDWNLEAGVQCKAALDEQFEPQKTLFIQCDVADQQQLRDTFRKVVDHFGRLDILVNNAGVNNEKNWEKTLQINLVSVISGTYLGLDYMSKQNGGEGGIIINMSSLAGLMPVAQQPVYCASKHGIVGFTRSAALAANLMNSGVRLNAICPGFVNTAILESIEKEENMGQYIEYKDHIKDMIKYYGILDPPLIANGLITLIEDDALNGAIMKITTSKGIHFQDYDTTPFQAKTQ
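20 nM HPGD preincubated 15 min at room temperature with compound in 50 mM Tris-HCl pH 8, 0.01% Tween 20. Started with 1 mM NAD+ and 30 uM prostaglandin E2; NADH fluorescence (360/450 nm) read 5 times over 30-s intervals, last minus first.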
HttQ103 aggreg: reduces HttQ103-GFP aggregates in PC12 cells; Potency, µM (series often up to 46.1 µM), for the others: top-dose activity change, negative = inhibition, hits mostly inhibitors; AID 1688; PC12 HttQ103-GFP aggregates, Acumen cytometry, 40 h; hit rate 1.1% among 220,000; active means well fitted curve in the direction sought with a large enough effect; inconclusive means small, poorly fitted or top-dose-only effect, or another doubt; inactive means no such curve, though single readings can be large; an effect the other way counts as inactive or inconclusive; further: on the % scale 0 is the no-effect control and ±100 the full control effect; nearly all actives have a fitted effect of over 60% in size
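Inducible Q103 Huntingtin exon 1–GFP PC12 line, 1500 cells/well in phenol red free DMEM with 5% equine and 5% calf serum. Tebufenozide 100 nM induced expression; compounds titrated; aggregates quantified by cytometry.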
HTT ATP protect: cytoprotection in Huntington HTT-Q103 PC12 cell model; Potency, µM (top dose mostly 56.4 µM), without a hit: cytoprotection (ATP increase), hits mostly activators; PC12 HTT-Q103 induced, cytoprotection, ATP luminescence, 40 h; AID 1471; hit rate 0.14% among 230,000; active means well fitted curve in the direction sought with a large enough effect; inconclusive means small, poorly fitted or top-dose-only effect, or another doubt; inactive means no such curve, though single readings can be large; an effect the other way counts as inactive or inconclusive; further: % of control where 0% means no effect; nearly all actives have a fitted effect of over 45% in size
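Stable PC12 Q103-GFP cells in serum-supplemented, phenol red-free DMEM; induction by tebufenozide at 100 nM final; compound dose series; cell viability quantified luminescently from ATP.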
ALDH1A1 block: blocks purified human ALDH1A1 activity; P00352; Purified ALDH1A1, NADH fluorescence, propionaldehyde substrate; Potency, µM (doses to about 75.3 µM), inactives show top-dose activity, negative = inhibition, actives largely listed as inhibitors; hit rate 7.3% among 220,000; AID 1030;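 further: plate controls were no enzyme wells and a reference inhibitor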
Target sequence (P00352 whole entry, looked up): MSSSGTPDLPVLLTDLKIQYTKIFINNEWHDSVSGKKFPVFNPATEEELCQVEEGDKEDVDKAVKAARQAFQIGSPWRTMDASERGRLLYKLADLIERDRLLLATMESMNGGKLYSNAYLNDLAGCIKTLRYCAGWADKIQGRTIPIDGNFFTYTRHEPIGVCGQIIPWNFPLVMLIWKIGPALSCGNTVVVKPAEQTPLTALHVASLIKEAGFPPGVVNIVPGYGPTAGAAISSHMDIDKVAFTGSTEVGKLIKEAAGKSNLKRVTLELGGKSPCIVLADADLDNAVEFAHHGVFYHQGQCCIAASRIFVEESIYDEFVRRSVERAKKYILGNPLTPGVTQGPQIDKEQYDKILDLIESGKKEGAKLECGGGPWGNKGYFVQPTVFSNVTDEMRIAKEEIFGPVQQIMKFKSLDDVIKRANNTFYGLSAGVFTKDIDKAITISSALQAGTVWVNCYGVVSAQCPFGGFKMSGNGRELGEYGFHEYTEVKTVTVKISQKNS
Lamin A splicing: modulators of lamin A splicing. HeLa LMNA splicing GFP/RFP minigene ratio, 48 h. Potency, µM (top dose mostly 46.1 µM), without a hit: at the highest dose ratio change, negative = inhibition, actives largely listed as inhibitors. hit rate 0.01% among 200,000. AID 1487; active means well fitted inhibition curve with a large enough effect in the signal ratio, with a control signal flat, not every such curve was filed as active; inconclusive means small, poorly fitted or top-dose-only effect, or effect the other way, or a change in a side signal; the % refers to the signal ratio; further: on the % scale 0 is the no-effect control and ±100 the full control effect
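Read-out is the ratio of GFP to DsRed2 object intensity, acquired by 488 nm laser-scanning cytometry on HeLa lamin A-EGFP minigene reporter cells. Compound incubation 48 hrs at 37 °C in Opti-MEM with 2% FBS; DMSO 0.5% final.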
Starred values were filed as active, the others as inactive; ? = inconclusive; . = not tested or not shown; ! = a repeat was not active; [ ] = dose if it differs, or a comment. Unless noted, the call rests on the fitted dose curve; in most records, active means well fitted inhibition curve with a large enough effect (not every such curve was filed as active); inconclusive means small, poorly fitted or top-dose-only effect, or another doubt; inactive means no such curve, though single readings can be large or run the other way. Potency means the concentration at half of the fitted maximal effect.

SMILES	HPGD block	HttQ103 aggreg	HTT ATP protect	ALDH1A1 block	Lamin A splicing
CCOC(=O)C1(CC2CCCCO2)CCN(S(=O)(=O)c2cccc(F)c2)CC1 (configuration not stated)	.	-20.0%[9.22 µM]	-13.5%[10 µM]	25.1µM*	0.9%[46 µM]
Cn1c(=O)c2c(nc(CN3CCOCC3)n2CC(=O)c2ccccc2)n(C)c1=O	.	.	-10.4%[0.074 µM]	.	.
CC(C)C(=O)Nc1ccc(C(=O)c2ccccc2)cc1	14.1µM*	?	2.1%[1.9 µM]	?	-4.9%
N#CC1=C2SCC(O)(c3ccccc3)N2C(=O)CC1c1ccccc1 (configuration not stated)	-3.5%	?	-57.2%	?	?
COc1cc(/C=N/NC(=S)NC2CC3CCC2C3)ccc1O (configuration not stated)	.	-4.8%[9.22 µM]	-8.1%[10 µM]	17.8µM*	?
Cc1ccccc1NC(=O)C(Cc1ccccc1)N1Cc2ccccc2C1=O (configuration not stated)	.	.	.	.	5.6%[46 µM]
O=c1[nH]nnc2sc3c(c12)CCCC3	-29.6%	11.2µM*	6.7%[10 µM]	?	10.9%
O=C(O)/C=C/C(=O)Nc1ccc(OC(F)(F)Cl)cc1	.	6.5%	-48.3%	25.1µM*	?
O=C(CSc1ccccc1)Nc1nnc(COc2ccc(Cl)cc2)s1	3.55µM*	8.1%	10.3%[10 µM]	3.16µM*	4.6%
COc1cc(OC)c(C2CC(=O)N3CN(c4ccc(C)cc4)CSC3=C2C#N)cc1OC (configuration not stated)	7.08µM*	10.4%	-33.7%[0.074 µM]	7.94µM*	2.4%
CC(C)(C)C1CCc2c(C(=O)NNC(=O)CCC(=O)O)csc2C1 (configuration not stated)	-5.3%	5.5%	.	-0.4%	-1.1%
CCCCN(CCCC)C(=O)c1c[nH]c2ccc(S(=O)(=O)Nc3cccc(Cl)c3C)cc2c1=O	.	.	.	.	-24.0%[46 µM]
CCOC(=O)CSc1[nH]c(=O)cc(C)c1C#N	-1.5%	-5.4%	1.5%	5.4%	6.1%
CC(C)Oc1ccc(C(CC(=O)NCc2ccco2)c2ccccc2)cc1 (configuration not stated)	11.2µM*	-38.0%	-26.2%	?	-3.7%
O=C1S/C(=C/c2ccc(N3CCOCC3)o2)C(=O)N1Cc1c(F)cccc1Cl	-18.7%	?	35.8%	0.126µM*	6.3%
COc1ccc(C(N)=S)c(OC)c1	39.8µM*	3.4%	.	12.6µM*	11.2%
Cc1ccc(O)c(C(=O)c2cnc3c(c2)c(-c2ccc(F)cc2)c(C#N)c(=O)n3C)c1	.	13.2%	12.0%	-4.4%	11.7%[46 µM]
O=C(CSc1ccc(Cl)cc1)NCC1CCCO1 (configuration not stated)	?	12.6%[1.84 µM]	6.0%	5.1%	4.3%
CCn1c(=O)cc(SCC(=O)NCc2ccco2)c2ccccc21	?	18.3%	-85.3%	?	?
CC(C)c1cnc2c(c1SCC(=O)Nc1cccc([N+](=O)[O-])c1)c(=O)n(C)c(=O)n2C	.	.	.	.	-9.0%[46 µM]
CCOc1ccc(N2C(=O)CC(Sc3ncccn3)C2=O)cc1 (configuration not stated)	0.5%	-1.3%	-8.1%[0.074 µM]	22.4µM*	8.4%
O=C(Nc1ccccn1)C1CCN(S(=O)(=O)c2cccc3nonc23)CC1	-16.4%	2.4%	5.6%	28.2µM*	-0.6%
N=C1S/C(=C\c2cn[nH]c2-c2ccc(F)cc2)C(=O)N1c1ccccc1F	12.6µM*	?	-0.6%[10 µM]	4.5%	-23.7%
Cc1cccc(S(=O)(=O)Nc2nc3ccccc3nc2NCc2ccc3c(c2)OCO3)c1	-14.7%	19.6%	15.7%[10 µM]	-2.4%	-11.7%
C[C@@H]1C[C@@H]([C@@H](C)CC2CC(=O)NC(=O)C2)C(=O)[C@@H](C)C1	-5.0%	.	-123.4%	-11.7%	.
SMILES	HPGD block	HttQ103 aggreg	HTT ATP protect	ALDH1A1 block	Lamin A splicing
CCOC(=O)c1c(-c2ccccc2)csc1NC(=O)CCN1CCOCC1	-18.5%	14.7%	1.0%[10 µM]	28.2µM*	?
Nc1c(N=Nc2ccc(-c3ccc(N=Nc4cc(S(=O)(=O)O)c5ccccc5c4N)cc3)cc2)cc(S(=O)(=O)O)c2ccccc12	15.8µM*	-21.9%	11.1%	25.1µM*	.
CCOC(=O)CSc1nc2c(sc3ccccc32)c(=O)n1CCCN1CCOCC1	-21.5%	-8.4%	10.1%[10 µM]	14.1µM*	-8.0%
Cc1ccccc1C(=O)NCCc1sc(-c2ccc(Cl)cc2)nc1C	.	.	.	.	7.2%[46 µM]
C=CCNc1sc(C(=O)c2ccccc2)c(N)c1C#N	-18.0%	-14.2%	-24.7%	?	-19.9%
Cc1nn(-c2ccccc2)c(C)c1/C=N/n1c(-c2ccncc2)n[nH]c1=S	.	-17.3%	-50.0%[10 µM]	22.4µM*	?
O=C(NP(=O)(N1CCCC1)N1CCCC1)C1=C(N2CCOCC2)/C(=C/c2cccc([N+](=O)[O-])c2)CC1	.	24.8%	30.7%	10µM*	-20.4%[46 µM]
COc1ccc(C(c2nnnn2Cc2ccccc2)N2CCN(C(=O)c3ccco3)CC2)cc1 (configuration not stated)	0.9%	?	2.9%	28.2µM*	2.4%
O=C1C2=C(Nc3cc([N+](=O)[O-])ccc3N2)O[C@@H]1c1ccc([C@H]2OC3=C(Nc4ccc([N+](=O)[O-])cc4N3)C2=O)cc1	-8.2%	.	-24.3%[10 µM]	?	.
Cc1oc2ncn(CC(C)C)c(=O)c2c1C(=O)NCCCN(Cc1ccccc1)C(C)C	.	.	.	.	-3.8%[46 µM]
O=C(Nc1ccc(Cl)cc1)C(c1ccccc1)N1CCOCC1 (configuration not stated)	.	6.8%	-15.5%	17.8µM*	.
O=c1c2ccccc2sn1-c1ccc(S(=O)(=O)N2CCCC2)cc1	0.708µM*	15.5%	13.8%[10 µM]	0.891µM*	-2.0%
COc1ccc(S(=O)(=O)NC(CC(=O)NCCc2ccc(OC)c(OC)c2)c2ccco2)cc1 (configuration not stated)	-6.2%	-2.9%	1.7%[10 µM]	12.6µM*	-13.1%
CCN1CCN(CCCOc2ccccc2-c2ccccc2)CC1	.	.	.	11.2µM*	.
O=C(c1csnn1)N1CCC2(CCCN(c3ccccn3)C2)CC1	-18.4%	.	-19.2%	?	.
C[C@@]12CCC(O)C[C@H]1CCc1ccccc12 (some centres not stated)	-5.8%	.	.	-1.9%	-10.0%
Cn1c(SCC(=O)Nc2ccccc2-c2ccccc2)nnc1-c1ccco1	-18.3%	4.8%	-25.0%	8.91µM*	0.8%
Nc1ccc(SC(F)(F)F)cc1	.	21.8%	-14.7%[10 µM]	20µM*	7.1%[46 µM]
Cc1ccc(NC(=O)c2noc(C(C)C)c2[N+](=O)[O-])cc1	.	10.5%	-7.0%	10µM*	14.8%[46 µM]
Cc1ccc(O)c(-c2cc(C(F)(F)F)[nH]n2)c1	14.1µM*	-16.1%	-31.2%	7.9%	5.4%
COC(=O)CN(c1ccc(OC)cc1OC)S(=O)(=O)c1ccccc1[N+](=O)[O-]	.	29.1%[9.22 µM]	?	18.9µM*	12.8%[46 µM]
CCCc1nnc(NC(=O)Cn2c(=O)oc3ccccc32)s1	28.2µM*	22.8%	7.7%[10 µM]	10µM*	-7.5%
Cc1ccc2cc(C3C(C#N)=C(N)Oc4c3ccc3cccnc43)c(=O)[nH]c2c1 (configuration not stated)	-25.6%	2.51µM*	-57.6%	?	?
O=C(C1CCN(C2CC(=O)N(c3ccc(F)cc3)C2=O)CC1)N1CCOCC1 (configuration not stated)	-6.5%	?	5.1%[0.074 µM]	7.08µM*	2.4%
CCc1c(C)nc2ncnn2c1NCCc1ccccc1	-6.0%	10µM*	-37.2%	6.9%	-23.4%
